# “And” between values parts separate entries of the source, which are not always exact repeats. Equal values may be shown once. More than one record can exist for a structure, and the calls need not agree. The source made the active and inactive calls. The calls were made as follows: active = hit-call score of the fitted dose curve at least 0.9, where 1 is the maximum; inactive = score below 0.9.
# Legend:
# Conditions in all cases: primary human HUVEC with PBMC; actives raise or lower the signal
# [1] = read-out: Interleukin-1 alpha (IL1a), IL1A (gene 3552); assay: BSK_LPS_IL1a: BioMAP Diversity Plus: LPS Assay for Interleukin-1 alpha (IL1a) Biomarker Activity (AID 2283080)
# How it was run: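 Measured: IL-1 alpha via ELISA at 24 h in LPS-activated human umbilical vein endothelium–PBMC co-culture. Baseline: DMSO, bidirectional fitting.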
# [2] = read-out: Monocyte Chemoattractant Protein-1 (MCP1), CCL2 (gene 6347); assay: BSK_LPS_MCP1: BioMAP Diversity Plus: LPS Assay for Monocyte Chemoattractant Protein-1 (MCP1) Biomarker Activity (AID 2283081);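 as to AC50: secreted MCP-1 protein quantified by ELISA in culture supernatant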
# How it was run: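 LPS-stimulated HUVEC/PBMC co-culture; chemical, 24 h; MCP-1 by ELISA; bidirectional fit vs DMSO; cytotoxicity via SRB (0.1% stain, 10% TCA fix, 560 nm) in parallel wells.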
# [3] = BSK_LPS_PGE2: BioMAP Diversity Plus: LPS Assay for Prostaglandin E2 (PGE2) Biomarker Activity (AID 2283082);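 as to AC50: secreted prostaglandin E2 measured by ELISA in LPS-stimulated co-culture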
# How it was run: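 HUVEC plus human PBMC co-culture stimulated with LPS; secreted PGE2 quantified by ELISA 24 h after chemical dosing. Activity fitted bidirectionally against DMSO baseline; parallel SRB staining (0.1% SRB after 10% TCA fixation, 560 nm) flags overt cytotoxicity.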
# [4] = read-out: Macrophage colony-stimulating factor (MCSF), CSF1 (gene 1435); assay: BSK_LPS_MCSF: BioMAP Diversity Plus: LPS Assay for Macrophage colony-stimulating factor (MCSF) Biomarker Activity (AID 2283083)
# How it was run: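 Compound is added to a human vascular primary co-culture of umbilical vein endothelium and blood mononuclear cells. After 24 h, M-CSF is quantified by ELISA. Signal changes are fitted in both directions against DMSO.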
# [5] = read-out: Tissue Factor, F3 (gene 2152); assay: BSK_LPS_TissueFactor: BioMAP Diversity Plus: LPS Assay for Tissue Factor Biomarker Activity (AID 2283084)
# How it was run: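 In this co-culture system of umbilical vein endothelium with PBMC, stimulated with LPS, cell-surface CD142 is detected by ELISA at 24 h. Endpoint values derive from bidirectional fitting, DMSO serving as baseline.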
# [6] = read-out: Tumor necrosis factor (Homo sapiens) (UniProt P01375); assay: BSK_LPS_TNFa: BioMAP Diversity Plus: LPS Assay for Tumour Necrosis Factor alpha (TNFa) Biomarker Activity (AID 2283085);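 as to AC50: TNFa protein level quantified by ELISA in the co-culture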
# How it was run: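 Human umbilical vein endothelial cells co-cultured with PBMC and stimulated with LPS. TNFa was measured by ELISA 24 h after chemical dosing, fitted bidirectionally relative to DMSO.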
# [7] = read-out: Vascular cell adhesion molecule 1 (VCAM1), VCAM1 (gene 7412); assay: BSK_LPS_VCAM1: BioMAP Diversity Plus: LPS Assay for Vascular cell adhesion molecule 1 (VCAM1) Biomarker Activity (AID 2283086)
# How it was run: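 Human umbilical vein endothelial cells co-cultured with PBMC and stimulated with LPS; VCAM-1 measured by ELISA 24 h after dosing. Bidirectional curve fitting against DMSO baseline; cytotoxicity tracked in parallel by SRB total-protein staining.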
# CD38, CD38 (gene 952) = assay: BSK_SAg_CD38: BioMAP Diversity Plus: SAg Assay for CD38 Biomarker Activity (AID 2283087)
# How it was run: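 Human HUVEC plus PBMC co-culture stimulated with superantigen; CD38 measured by ELISA 24 h after chemical dosing. Fluorescence read-out, bidirectional fit against DMSO; cytotoxicity tracked in parallel by SRB and Alamar Blue.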
# CD69, CD69 (gene 969) = assay: BSK_SAg_CD69: BioMAP Diversity Plus: SAg Assay for CD69 Biomarker Activity (AID 2283089);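 as to AC50: cell surface CD69 protein quantified by ELISA with fluorescence detection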
# How it was run: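 ELISA, fluorescence read-out: CD69 on human umbilical vein endothelial cell + PBMC co-culture, 24 h post-dosing. Gain or loss of signal fitted bidirectionally against DMSO baseline.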
# CD40, CD40 (gene 958) = assay: BSK_SAg_CD40: BioMAP Diversity Plus: SAg Assay for CD40 Biomarker Activity (AID 2283088)
# How it was run: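 Fluorescence ELISA read-out of CD40 from umbilical vein endothelium plus peripheral blood mononuclear cells, sampled 24 h after dosing. Values come from bidirectional curve fitting with DMSO as baseline.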
# Tumor necrosis factor (Homo sapiens), sequence (P01375 whole entry, looked up): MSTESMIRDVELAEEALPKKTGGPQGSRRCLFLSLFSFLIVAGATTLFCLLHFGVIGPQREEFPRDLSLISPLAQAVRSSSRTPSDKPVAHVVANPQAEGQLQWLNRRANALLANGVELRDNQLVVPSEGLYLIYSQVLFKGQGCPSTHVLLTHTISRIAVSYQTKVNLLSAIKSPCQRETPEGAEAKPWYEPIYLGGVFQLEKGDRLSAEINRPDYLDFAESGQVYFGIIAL
smiles,measurement,setting,value
NC(=O)c1c(Cl)cccc1Cl,outcome,[1],inactive
same,outcome,[2],inactive
same,outcome,[3],inactive
same,outcome,[4],inactive
same,outcome,[5],inactive
same,outcome,[6],inactive
same,outcome,[7],inactive
same,outcome,"CD38, CD38 (gene 952)",inactive
same,outcome,"CD69, CD69 (gene 969)",inactive
O=S(=O)(O)C(F)(F)C(F)(F)OC(F)(F)C(F)(F)F,outcome,[1],inactive
same,outcome,[2],inactive
same,outcome,[3],inactive
same,outcome,[4],inactive
same,outcome,[5],inactive
same,outcome,[6],inactive
same,outcome,[7],inactive
same,outcome,"CD38, CD38 (gene 952)",inactive
same,outcome,"CD69, CD69 (gene 969)",inactive
CC(C)(CO)CO,outcome,[1],inactive
same,outcome,[2],inactive
same,outcome,[3],inactive
same,outcome,[4],inactive
same,outcome,[5],inactive
same,outcome,[6],inactive
same,outcome,[7],inactive
same,outcome,"CD38, CD38 (gene 952)",inactive
same,outcome,"CD69, CD69 (gene 969)",inactive
CCCCCCCCCC(=O)OCC,outcome,[1],inactive
same,outcome,[2],inactive
same,outcome,[3],inactive
same,outcome,[4],inactive
same,outcome,[5],inactive
same,outcome,[6],inactive
same,outcome,[7],inactive
same,outcome,"CD38, CD38 (gene 952)",inactive
same,outcome,"CD40, CD40 (gene 958)",inactive
same,outcome,"CD69, CD69 (gene 969)",inactive
CCCCCCCCCCCCS,outcome,[1],inactive
same,AC50,[2],33.3 µM (active)
same,AC50,[3],3.97 µM (active)
same,AC50,[4],31.4 µM (active)
same,outcome,[5],inactive
same,outcome,[6],inactive
same,AC50,[7],20 µM (active)
same,AC50,"CD38, CD38 (gene 952)",28.6 µM (active)
same,AC50,"CD69, CD69 (gene 969)",20 µM (active)
CCn1cc(C(=O)O)c(=O)c2ccc(C)nc21,outcome,[1],inactive
same,outcome,[2],inactive
same,outcome,[3],inactive
same,outcome,[4],inactive
same,outcome,[5],inactive
same,outcome,[6],inactive
same,outcome,[7],inactive
same,outcome,"CD38, CD38 (gene 952)",inactive
same,outcome,"CD69, CD69 (gene 969)",inactive
CC/C(=C(\c1ccccc1)c1ccc(OCCN(C)C)cc1)c1ccccc1,AC50,[1],6.74 µM (active) and 9.95 µM (active)
same,AC50,[2],28.3 µM (active) and 12.4 µM (active)
same,AC50,[3],33.6 µM (active)
same,outcome,[3],inactive
same,AC50,[4],15.3 µM (active) and 8.1 µM (active)
same,AC50,[5],29.1 µM (active) and 20 µM (active)
same,AC50,[6],28.6 µM (active) and 17.4 µM (active)
same,AC50,[7],24.3 µM (active) and 13.6 µM (active)
same,AC50,"CD38, CD38 (gene 952)",8.87 µM (active) and 7.95 µM (active)
same,AC50,"CD69, CD69 (gene 969)",8.89 µM (active) and 8.09 µM (active)
C=CC(=O)OCC(CO)(COC(=O)C=C)COC(=O)C=C,AC50,[1],404 nM (active)
same,AC50,[2],0.0816 µM (active)
same,AC50,[3],0.118 µM (active)
same,AC50,[4],0.379 µM (active)
same,AC50,[5],576 nM (active)
same,AC50,[6],163 nM (active)
same,AC50,[7],0.14 µM (active)
same,AC50,"CD38, CD38 (gene 952)",0.34 µM (active)
same,AC50,"CD40, CD40 (gene 958)",0.696 µM (active)
same,AC50,"CD69, CD69 (gene 969)",0.384 µM (active)
CC(=O)CCC=C(C)CCC=C(C)C,outcome,[1],inactive
same,outcome,[2],inactive
same,outcome,[3],inactive
same,outcome,[4],inactive
same,outcome,[5],inactive
same,outcome,[6],inactive
same,outcome,[7],inactive
same,outcome,"CD38, CD38 (gene 952)",inactive
same,outcome,"CD69, CD69 (gene 969)",inactive
CCCO[Si](OCCC)(OCCC)OCCC,outcome,[1],inactive
same,outcome,[2],inactive
same,outcome,[3],inactive
same,outcome,[4],inactive
same,outcome,[5],inactive
same,outcome,[6],inactive
same,outcome,[7],inactive
same,outcome,"CD38, CD38 (gene 952)",inactive
same,outcome,"CD69, CD69 (gene 969)",inactive
O=C(O)C(F)(F)OC(F)(F)C(F)(F)OC(F)(F)C(F)(F)C(F)(F)C(F)(F)F,outcome,[1],inactive
same,outcome,[2],inactive
same,AC50,[3],15 µM (active) and 11.1 µM (active)
same,outcome,[4],inactive
same,outcome,[5],inactive
same,outcome,[6],inactive
same,AC50,[7],24.4 µM (active)
same,outcome,[7],inactive
same,AC50,"CD38, CD38 (gene 952)",41.9 µM (active)
same,outcome,"CD38, CD38 (gene 952)",inactive
same,AC50,"CD69, CD69 (gene 969)",34.2 µM (active)
same,outcome,"CD69, CD69 (gene 969)",inactive
OCCN1CCOCC1,outcome,[1],inactive
same,outcome,[2],inactive
same,outcome,[3],inactive
same,outcome,[4],inactive
same,outcome,[5],inactive
same,outcome,[6],inactive
same,outcome,[7],inactive
same,outcome,"CD38, CD38 (gene 952)",inactive
same,outcome,"CD69, CD69 (gene 969)",inactive
CCOC(=O)CCCCCCCCC(=O)OCC,outcome,[1],inactive
same,outcome,[2],inactive
same,outcome,[3],inactive
same,outcome,[4],inactive
same,outcome,[5],inactive
same,outcome,[6],inactive
same,outcome,[7],inactive
same,outcome,"CD38, CD38 (gene 952)",inactive
same,outcome,"CD40, CD40 (gene 958)",inactive
same,outcome,"CD69, CD69 (gene 969)",inactive
OCC(F)(OC(F)(F)C(F)(OC(F)(F)C(F)(F)C(F)(F)F)C(F)(F)F)C(F)(F)F (stereo unspecified),AC50,[1],5.01 µM (active) and 4.53 µM (active)
same,outcome,[2],inactive
same,AC50,[3],5.49 µM (active) and 5.04 µM (active)
same,outcome,[4],inactive
same,outcome,[5],inactive
same,AC50,[6],5.64 µM (active) and 5.47 µM (active)
same,AC50,[7],5.05 µM (active)
same,outcome,[7],inactive
same,outcome,"CD38, CD38 (gene 952)",inactive
same,AC50,"CD69, CD69 (gene 969)",3.33 µM (active) and 713 nM (active)
CCCCOCCOCCO,outcome,[1],inactive
same,outcome,[2],inactive
same,outcome,[3],inactive
same,outcome,[4],inactive
same,outcome,[5],inactive
same,outcome,[6],inactive
same,outcome,[7],inactive
same,outcome,"CD38, CD38 (gene 952)",inactive
same,outcome,"CD69, CD69 (gene 969)",inactive
C[C@]12CC[C@@H]3c4ccc(O)cc4CC[C@H]3[C@@H]1CC[C@@H]2O,outcome,[1],inactive
same,outcome,[2],inactive
same,outcome,[3],inactive
same,outcome,[4],inactive
same,outcome,[5],inactive
same,outcome,[6],inactive
same,AC50,[7],16.5 µM (active)
same,AC50,"CD38, CD38 (gene 952)",16.7 µM (active)
same,AC50,"CD69, CD69 (gene 969)",20 µM (active)
CC(C)CCCC(C)(C)O,outcome,[1],inactive
same,outcome,[2],inactive
same,outcome,[3],inactive
same,outcome,[4],inactive
same,outcome,[5],inactive
same,outcome,[6],inactive
same,outcome,[7],inactive
same,outcome,"CD38, CD38 (gene 952)",inactive
same,outcome,"CD69, CD69 (gene 969)",inactive
CC(=O)OCC=C(C)CCC=C(C)CCC=C(C)C,outcome,[1],inactive
same,outcome,[2],inactive
same,outcome,[3],inactive
same,outcome,[4],inactive
same,outcome,[5],inactive
same,outcome,[6],inactive
same,outcome,[7],inactive
same,outcome,"CD38, CD38 (gene 952)",inactive
same,outcome,"CD69, CD69 (gene 969)",inactive
c1ccc(OCCOc2ccccc2)cc1,outcome,[1],inactive
same,outcome,[2],inactive
same,outcome,[3],inactive
same,outcome,[4],inactive
same,AC50,[5],5170 nM (active)
same,outcome,[5],inactive
same,outcome,[6],inactive
same,outcome,[7],inactive
same,AC50,"CD38, CD38 (gene 952)",1.49 µM (active)
same,outcome,"CD38, CD38 (gene 952)",inactive
same,outcome,"CD69, CD69 (gene 969)",inactive
C=C(C)C(=O)OCCC(F)(F)C(F)(F)C(F)(F)C(F)(F)C(F)(F)C(F)(F)C(F)(F)C(F)(F)F,outcome,[1],inactive
same,outcome,[2],inactive
same,outcome,[3],inactive
same,outcome,[4],inactive
same,outcome,[5],inactive
same,outcome,[6],inactive
same,AC50,[7],1.22 µM (active)
same,outcome,[7],inactive
same,outcome,"CD38, CD38 (gene 952)",inactive
same,outcome,"CD69, CD69 (gene 969)",inactive
CC=CC(=O)C1=C(C)C=CCC1(C)C,outcome,[1],inactive
same,outcome,[2],inactive
same,outcome,[3],inactive
same,outcome,[4],inactive
same,outcome,[5],inactive
same,outcome,[6],inactive
same,outcome,[7],inactive
same,outcome,"CD38, CD38 (gene 952)",inactive
same,outcome,"CD40, CD40 (gene 958)",inactive
same,outcome,"CD69, CD69 (gene 969)",inactive

# Source: PubChem BioAssay (EPA / NIEHS)
